Assay outcomes (PubChem)
In the library only some 2.3% were active in any assay of this set; here they are far more common.
GLP1R ag: activates the human GLP-1 receptor | P43220 | hit rate 0.007% among 380,000 | Potency, µM (top dose mostly 45.6 µM), hits mostly activators | HEK293 GLP-1R CRE-luciferase, luminescence, 4-6 h; cells express a hypersensitive GLP-1R form
Target sequence (P43220 whole entry, looked up): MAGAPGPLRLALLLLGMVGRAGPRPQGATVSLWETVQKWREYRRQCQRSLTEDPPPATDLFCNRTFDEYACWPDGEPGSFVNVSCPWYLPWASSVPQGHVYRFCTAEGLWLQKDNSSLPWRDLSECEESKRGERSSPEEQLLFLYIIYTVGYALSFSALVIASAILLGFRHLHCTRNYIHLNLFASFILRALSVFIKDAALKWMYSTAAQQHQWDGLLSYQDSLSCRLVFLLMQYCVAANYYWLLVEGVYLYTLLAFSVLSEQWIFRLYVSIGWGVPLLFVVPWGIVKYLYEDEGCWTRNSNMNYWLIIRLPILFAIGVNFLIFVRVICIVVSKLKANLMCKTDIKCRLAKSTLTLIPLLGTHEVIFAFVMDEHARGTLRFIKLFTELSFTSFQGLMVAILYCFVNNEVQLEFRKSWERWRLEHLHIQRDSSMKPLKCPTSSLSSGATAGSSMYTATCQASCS
GLS inhibitor: glutaminase GLS (human) inhibition; GLS enzymatic activity, qHTS titration; Potency, µM (top dose mostly 45.5 µM), usual class: inhibitors; hit rate 0.21% among 410,000; AID 624170
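Coupled fluorescence readout: glutamate oxidase/HRP/Amplex Red detect glutamate formed by hKGA from L-glutamine (1 mM solution added). Buffer 45 mM KH2PO4 pH 8.2, 0.02% Tween-20; reads at t0 and 30 min RT.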
PTHR1 agonist: PTHR1 (human) receptor agonism. Potency, µM (doses to about 115 µM), most hits filed as activators. hit rate 0.075% among 410,000. HEK293 GP2 PTHR1 cells, GloSensor cAMP luminescence, 1 h. Q03431; note: nearly all actives have a fitted effect of over 55% in size
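HEK-293-derived GP2 cells expressing PTHR1 and a GloSensor cAMP reporter, 3,000/well, plated overnight, given luciferin plus IBMX (each 0.5 mM as added) for 1 h at 37 °C, then compound for 1 h at 37 °C. Luminescence was read after 15 min at room temperature.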
ALOX12 inh: blocks human arachidonate 12S-lipoxygenase | purified 12hLO, xylenol orange hydroperoxide absorbance | Potency, µM (top dose mostly 108 µM), actives largely listed as inhibitors | AID 1671190 | hit rate 1.1% among 580,000 | P18054
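Hydroperoxide product was detected by ferrous iron/xylenol orange as the 573 to 405 nm absorbance ratio. Arachidonic acid at 40 uM (final) was turned over for 30 min at room temperature by 150 nM human 12hLO, pH 7.0 Hepes buffer, after 15 min compound preincubation.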
Glioma ERSR ind: inducers of ER stress response in human glioma cells. AID 602332. Potency, µM, usual class: activators. hit rate 0.02% among 420,000. U87-MG GRP78 promoter luciferase reporter, 16 h; note: series mostly up to about 76 µM; nearly all actives have a fitted effect of over 35% in size
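ERSR induction read as luciferase luminescence (Bright-Glo, 10 min at room temperature) in stably transfected human U87-MG glioma cells exposed to compounds for 16 h, using GRP78 as sensor.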
GLP1R inv ag: acts as inverse agonist at human GLP-1 receptor; P43220; HEK293 GLP-1R CRE-luciferase, luminescence, 24 h; GLP-1R form is constitutively active; Potency, µM (doses to about 38.3 µM), usual class: inhibitors; hit rate 1.6% among 410,000; AID 624417; note: nearly all actives have a fitted effect of over 55% in size
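Cells are plated, allowed 12 hours at 37 deg C, then treated with compounds for 24 hr before luciferase detection reagent is added and luminescence is read after 12 min at room temperature. The HEK293 line carries constitutively active GLP-1R with a cAMP-responsive reporter.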
A number is an active result; 0 = inactive; ? = inconclusive; - = not tested or not shown. Calls come from the whole dose curve; as a rule, active = well fitted curve in the direction sought with a large enough effect; inconclusive = small, poorly fitted or top-dose-only effect, or another doubt; inactive = no such curve, though single readings can be large; an effect the other way counts as inactive or inconclusive.

SMILES	GLP1R ag	GLS inhibitor	PTHR1 agonist	ALOX12 inh	Glioma ERSR ind	GLP1R inv ag
CN(CCNC(=O)NC1CCCC(C(F)(F)F)C1)Cc1ccccc1 (stereo unspecified)	-	-	-	0	-	-
CCC(C(=O)NCc1ccc(C)cc1)N1C(=O)CCn2nc(C)cc21 (stereo unspecified)	-	-	-	0	-	-
NS(=O)(=O)c1ccccc1[N+](=O)[O-]	-	-	-	0	-	-
O=C(O)CSc1c2c(nc3cc(C(=O)Nc4cccc(C(F)(F)F)c4)ccc13)CCC2	0	0	0	45µM	0	?
O=C(NCCCc1ccccc1F)[C@@]12CNC[C@@H]1CN(Cc1ccccc1)C2	-	-	-	0	-	-
CCCc1ccc(-c2c(C)sc(N)c2C#N)cc1	0	0	0	?	0	?
Cc1ccc(NC(=O)c2ccc(Nc3ccccc3F)nc2)cc1	0	0	0	0	0	?
OCC1(Cc2ccc(Cl)cc2)CCN(Cc2ccc(F)c(F)c2)CC1	0	0	0	0	0	7.9µM
CCC(=O)N1CCC(C(=O)Nc2ccc(S(=O)(=O)N3CCCC3)cc2)CC1	-	-	-	0	-	-
CCN(CC)CCCNC(=O)c1ccc2c(c1)NC(=O)C(CS(=O)(=O)Cc1cccc(Br)c1)N2 (stereo unspecified)	-	0	15.8µM	0	0	0
COc1cc(OC)nc(Oc2ccccc2C(=O)Oc2ccc(Cl)cc2)n1	0	0	0	0	0	3.2µM
O=C(c1[nH]c2ccccc2c1Sc1ccc(Cl)cc1)N1CCCCC1	-	0	0	?	0	10µM
O=C(COC(=O)CCNS(=O)(=O)c1ccccc1)Nc1ccc(F)c(Cl)c1	-	-	-	0	-	-
CCC(C(=O)NCCC(C)C)n1ccc2cc(S(=O)(=O)N3CCCCC3)ccc21 (stereo unspecified)	0	0	0	-	0	7.94µM
O=C(O)CCC(=O)NC(Cc1c[nH]c2ccccc12)C(=O)O (stereo unspecified)	-	-	-	0	-	-
CCc1nn(-c2ccccc2)c2c1CN(C(=O)NCC(=O)OC)C(c1ccc(F)cc1)c1cccn1-2 (stereo unspecified)	-	-	-	0	-	-
O=C(COc1cccc(OC(F)F)c1)Nc1ccc(SC(F)F)cc1	0	0	0	0	0	10µM
CCCCCCn1c(=O)n2n(c1=O)C[C@]1(OC(=O)Nc3cccs3)CN(S(=O)(=O)c3ccc(C)cc3)C[C@]1(O)C2	0	0	0	35.5µM	0	?
COCCNC(=O)CC(c1ccc(Cl)cc1)c1c[nH]c2ccc([N+](=O)[O-])cc12 (stereo unspecified)	-	-	-	7.08µM	-	-
COc1ccc(-c2n[nH]c(C)c2-c2cscn2)c(O)c1	0	0	0	0	0	0
c1ccc(-n2ncc3c(NC4CCCCCC4)ncnc32)cc1	0	0	0	0	0	5.62µM
Cc1cccc(C(O)(C(=O)NNc2ccc3ccccc3n2)c2cccc(C)c2)c1	0	0	0	0	0	4.5µM
COc1ccccc1-c1c(C)oc2cc(O)ccc2c1=O	-	-	-	0	-	-
CCN(Cc1ccccc1)S(=O)(=O)c1cc(C(=O)NC2CCCCCC2)ccc1OC	0	0	0	0	0	2.24µM
CCn1c(=O)n(CC)c2cc(S(=O)(=O)c3ccccc3)c(NC(=O)c3c(F)cccc3F)cc21	-	-	-	0	-	-
SMILES	GLP1R ag	GLS inhibitor	PTHR1 agonist	ALOX12 inh	Glioma ERSR ind	GLP1R inv ag
CC(OC(=O)c1ccc2c(c1)NC(=O)CS2)C(=O)NC(C)(C)C (stereo unspecified)	-	-	-	0	-	-
CNC(=O)c1ccccc1C(=O)c1cc(C)ccc1C	-	-	-	0	-	-
N#Cc1cn(Cc2ccccc2)c2ccccc12	0	0	0	0	0	11.2µM
COc1cc(CNCCO)ccc1OCCc1ccccc1	0	0	?	0	0	1µM
COc1cccc(CNC(=O)C2=C(c3ccccc3)c3cc(Cl)ccc3S(=O)(=O)N2C)c1	-	-	-	0	-	-
COc1ccc(CNC(=O)C2CCN(S(=O)(=O)c3ccc4nc5c(c(C(=O)O)c4c3)CCCC5)CC2)cc1	0	0	0	?	0	0
COc1cc(CNCCc2ccc(S(N)(=O)=O)cc2)ccc1OCc1ccc(Cl)cc1	0	0	?	39.8µM	0	?
Cc1nc(SCC(=O)Nc2ccc(Cl)cc2)c(C#N)c2c1CCCC2	-	-	-	0	-	-
CC1CCc2noc(NC(=O)c3ccc(F)cc3)c2C1 (stereo unspecified)	-	-	-	0	-	-
Cc1nn(-c2ccccc2)c(Cl)c1C(=O)Nc1nnc(C2CCCCC2)s1	0	0	0	0	0	8.9µM
COC(=O)Cn1c(C)c(/C=C/c2cc[n+](C)cc2)c2ccccc21	0	0	0	45µM	0	0
COc1ccc(S(=O)(=O)N2CCCc3ccccc32)cc1OC	0	0	0	0	0	?
Cc1oc(C(C)(C)C)cc1C(=O)N1CCN(C(c2ccccc2)c2ccccc2)CC1	0	0	0	0	0	7.94µM
